Rows were chosen to be rich in hits. Some 1.5% of all compounds tested hit in one or more screens of this group.
CCHF vOTU inh-1 = CCHFV vOTU protease inhibitors, primary screen, biochemical, Pep-AMC substrate, fluorescence; AID 651958, 2012; inhibition, % at 11.5 µM; actives 0.55% (n = 370,000)
SSB-PriA inh = inhibitors of Klebsiella pneumoniae PriA binding to SSB C-terminal tail, primary screen, biochemical, AlphaScreen; inhibition, % at 33 µM; PriA–SSB C-terminal tail interaction (Klebsiella pneumoniae); actives 0.6% (n = 430,000); AlphaScreen SSBct-PriA binding, biotinylated peptide; in the data active = inhibition mostly above about 37%, no sharp cut-off; inactive = mostly below about 20%
RN4220 kill = growth inhibition of S. aureus RN4220, primary screen, OD600 | 16 h | inhibition, % (test concentration not listed) | actives 0.33% (n = 330,000); in the data active = inhibition above about 85%
Sa ugtP lethal = growth inhibition of ugtP-null S. aureus, primary screen, RN4220 ugtP deletion, OD600; 16 h; growth inhibition, % (concentration not given with the values); actives 0.54% (n = 330,000); AID 1259309, 2017; in the data active = growth inhibition above about 68%
VHR inh abs = VHR1 phosphatase inhibitors, primary screen, biochemical, absorbance, uHTS; AID 1654, 2009; actives 0.52% (n = 290,000); inhibition, % at 13.3 µM; recombinant VHR phosphatase, pNPP absorbance; Dual specificity protein phosphatase 3 (Homo sapiens), P51452; in the data active = inhibition above about 50%
Target sequence (P51452 whole entry, looked up): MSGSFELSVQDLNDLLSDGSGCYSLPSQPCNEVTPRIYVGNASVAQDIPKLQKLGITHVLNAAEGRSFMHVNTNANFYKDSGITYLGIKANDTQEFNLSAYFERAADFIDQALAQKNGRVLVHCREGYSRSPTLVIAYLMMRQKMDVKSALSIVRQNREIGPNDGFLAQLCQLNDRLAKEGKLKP
CCHF vOTU inh-2 = CCHFV vOTU protease inhibitors, confirmation, biochemical, Pep-AMC substrate, fluorescence; shares compounds with CCHF vOTU inh-1; Recombinant CCHFV vOTU; inhibition, % at 11.5 µM; actives 17% (n = 1,900)
Numbers stand for hits; n = inactive; x = not tested or not shown. Cut-off read from the data, not from the text of the source, unless noted: active = inhibition above about 30%; inactive = the rest.

SMILES | CCHF vOTU inh-1 | SSB-PriA inh | RN4220 kill | Sa ugtP lethal | VHR inh abs | CCHF vOTU inh-2
Cn1c(=O)oc2cc(S(=O)(=O)NCc3ccc(Cl)cc3)ccc21 | n | n | n | n | n | x
Cc1csc(NC(=O)c2c(O)c3cccc4c3n(c2=O)CCC4)n1 | x | x | x | x | n | x
C=CCN=C1NC(c2cccc(Cl)c2)C(C(=O)OC)=C(C)N1Cc1cccc(C(F)(F)F)c1 (stereo not given) | 30 | x | x | x | x | n
COc1ccc(/C=C/C(=O)Nc2nnc(Cc3ccc(F)cc3)o2)cc1OC | x | n | x | x | x | x
CC1(OC(=O)C2CCCC2)C(=O)C=C2C=C(c3ccsc3)N(CCCCO)C=C2C1=O (stereo not given) | 30 | n | n | n | n | 34
Cc1cccc(CCC(=O)NC2CCC(Oc3ncccn3)CC2)c1 (stereo not given) | x | n | x | x | x | x
CCOC(=O)N1CCN(C(=O)CSc2nnc(C)c3cnn(-c4ccc(F)cc4)c23)CC1 | x | n | x | x | x | x
Cc1cccc(C(=O)NCCOc2ccc3c(c2)OCO3)c1 | x | n | x | x | x | x
CCN(CC)c1nc(N)c2c(N)n(-c3ccccc3C)c(=S)c(C#N)c2c1C#N | 34.4 | n | n | n | n | 39.2
C=CCn1c(SCC(=O)Nc2cc(C(=O)OC)cc(C(=O)OC)c2)nc2scc(-c3ccc(C)o3)c2c1=O | x | n | x | x | x | x
COC(=O)c1ccc2c(=O)n(Cc3ccc(C(=O)NCCc4ccccc4)cc3)c(=S)[nH]c2c1 | x | n | x | x | x | x
CCSc1ccc(C(N)=NOC(=O)c2cccs2)cn1 | x | n | x | x | x | x
COc1cccc(NS(=O)(=O)c2ccc3c(c2)C2C=CCC2C(c2ccc(C(=O)O)cc2)N3)c1 (stereo not given) | 41 | n | n | n | n | n
CN(C)c1ccc(N=Nc2ccccc2C(=O)OCC(=O)N2CCCCCC2)cc1 | n | n | n | n | n | x
Cc1ccc(S(=O)(=O)Nc2ccc(C(=O)COC(=O)c3ccc(C)o3)cc2)cc1 | x | n | x | x | x | x
Cc1nc(-[n+]2nc(-c3ccncc3)nn2-c2ccccc2)sc1C | 43.9 | x | x | x | x | n
COc1ccc(CC(=O)N2CCN=C2SCc2cccc(C(F)(F)F)c2)cc1 | x | n | x | x | x | x
COc1ccc(CN2CCCC(C(=O)Nc3cccc(-n4cccn4)c3)C2)cc1 (stereo not given) | n | n | n | n | n | x
O=C(COC(=O)c1ccc([N+](=O)[O-])s1)NCc1ccc(F)cc1 | 71 | n | n | n | n | 77
CC(=O)c1ccc(NC(=O)CSc2ccc(-c3ccccn3)nn2)cc1 | x | n | x | x | x | x
Cc1ccc(C#CC[N+]2(CC#Cc3ccc(C)cc3)CCCCC2)cc1 | n | n | n | 96.1 | n | x
CCOC(=O)c1cnc2cc(-c3ccc(C)cc3)nn2c1C | 30 | x | x | x | x | n
COc1ccc(NC(=S)N/N=C2\CC(C)(C)Oc3ccc(OC)cc32)cc1 | n | x | x | x | n | x
CN1N=C(N)c2cn(C3OC(COP(=O)(O)O)C(O)C3O)c3ncnc1c23 (stereo not given) | 32 | n | x | x | x | n
CC1CCCN(C(=O)c2ccc3nc[nH]c3c2)C1 (stereo not given) | n | n | n | n | 52 | x
SMILES | CCHF vOTU inh-1 | SSB-PriA inh | RN4220 kill | Sa ugtP lethal | VHR inh abs | CCHF vOTU inh-2
CCCN(CC(=O)Nc1cccc(Br)c1)CC(=O)Nc1ccc(F)c(F)c1F | 37 | n | n | n | n | n
Cc1cc(C)c2nc(N3C(=O)C(O)=C(C(=O)c4ccco4)C3c3cccc(O)c3)sc2c1 (stereo not given) | 36 | n | n | 88 | x | n
CC(=O)c1cccc(N(CC(=O)NC2CCCC2)C(=O)CNC(=O)c2cccs2)c1 | 36 | n | n | n | n | n
COc1cc(C(c2c(C)[nH]n(-c3ccccc3)c2=O)c2c(C)[nH]n(-c3ccccc3)c2=O)cc(OC)c1OC | 80 | n | n | n | n | n
O=C(C1CC=CCC1)N1CC(S(=O)(=O)c2ccc(Cl)cc2)C1 (stereo not given) | x | n | x | x | x | x
Cc1cc(/C=C2\SC(=S)NC2=O)cc(C)c1O | n | n | n | n | n | x
Cc1ccc2nsnc2c1NC(=S)NC(=O)c1ccco1 | 59 | n | n | n | n | n
COc1ccccc1N1CCN(CCNC(=O)COc2ccc(F)cc2)CC1 | x | n | x | x | x | x
Cc1ccc(NC(=O)CC(N)=NO)cc1C | x | n | x | x | x | x
COc1cccc(NC(=O)/C=C/c2ccc(S(=O)(=O)N3CCOCC3)cc2)c1 | 30 | n | n | n | x | n
Oc1c(CN2CCCCC2)cc(Br)c2cccnc12 | 70 | n | n | n | n | n
Cc1ccc(S(=O)(=O)N=C(Nc2cccc(C)c2)Nc2nc(C)cc(C)n2)cc1 | x | n | x | x | x | x
O=C(NC(=S)Nc1ccccc1N1CCOCC1)c1ccc([N+](=O)[O-])cc1 | n | n | n | n | n | x
O=C(O)c1ccc(Cl)c(S(=O)(=O)N(Cc2ccccc2)c2ccc(Cl)cc2)c1 | 31.1 | n | n | n | n | n
Cc1ccccc1S(=O)(=O)N1[C@@H](c2ccc(Br)cc2)C(C(=O)O)=CC[C@H]1c1ccc(Cl)cc1 | 45 | n | n | n | x | n
O=S(=O)(Nc1ccc(Cl)c(C(F)(F)F)c1)c1cnc[nH]1 | 32 | n | n | n | n | n
CCn1c(SCC(=O)NCc2ccccc2)nc2nc3c(cc2c1=O)CCCC3 | n | n | n | n | 53 | x
O=c1ccc2cc3c4c(c2o1)CCCN4CCC3 | n | n | n | n | n | x
CCCNS(=O)(=O)c1ccc(Oc2ncc(C(F)(F)F)cc2Cl)cc1 | 31 | n | n | n | n | n
CCOc1ccc2ccccc2c1/C=N/NC(=O)CNC(=O)C(c1ccccc1)c1ccccc1 | n | x | x | x | 51.9 | x
Cc1ccc2c(COC(=O)c3ccccc3Cl)cc(=O)oc2c1 | n | n | n | n | n | x
Cc1cccc2sc(N(CCN(C)C)C(=O)c3ccc(S(=O)(=O)N4CCCC4)cc3)nc12 | x | n | x | x | x | x
Cc1cc(C(=O)N/N=C2\CC(=O)c3ccccc32)c(C)n1-c1ccc(F)cc1 | 61 | x | x | x | n | n
O=C(CCNS(=O)(=O)c1ccc(OC(F)(F)F)cc1)NCCc1c[nH]c2ccccc12 | 30 | n | n | n | x | n
CC(C)(C)c1csc(CN2CCN(S(=O)(=O)c3cccnc3)CC2)n1 | x | n | x | x | x | x
SMILES | CCHF vOTU inh-1 | SSB-PriA inh | RN4220 kill | Sa ugtP lethal | VHR inh abs | CCHF vOTU inh-2
COC(=O)[C@]12C[C@H](CC(=O)NCCC(C)C)C(=O)N(Cc3ccc(Cl)cc3Cl)C1=C[C@H](C(C)(C)C)O[C@@H]2C | 31 | x | x | x | x | n
Cc1ccc(S(=O)(=O)N2[C@@H](c3ccc(Br)cc3)C(C(=O)O)=CC[C@H]2c2ccc(Cl)cc2)cc1 | 39 | n | n | n | x | n
Cc1nn(-c2ccc(F)cc2)c2ncc(C(=O)NCc3ccccc3Cl)c(Cl)c12 | x | n | x | x | x | x
COc1cc(Cl)c(C)cc1NC(=O)CN1C(=O)C2CCCCC2C1=O (stereo not given) | 32 | n | n | n | x | n
CC1(Cc2ccc(F)cc2)C(=O)Nc2ccc(S(=O)(=O)NC3CCCCC3)cc21 (stereo not given) | 44 | x | x | x | x | n
O=C(Cc1cccc2ccccc12)Nc1nnc(SCc2ccc(Br)cc2)s1 | x | n | x | x | x | x
